# Screen size: about 2,300 compounds; about 1,200 (52%) were called active. Not shown: some 34% with an inconclusive outcome. Calls come from the whole dose curve; as a rule, active = well fitted inhibition curve with a large enough effect; inconclusive = small, poorly fitted or top-dose-only effect, or effect the other way; inactive = no such curve, though single readings can be large or run the other way. The set was probably picked from earlier hits. The list shows a part of the results.
# Assay: Confirmation screen for delayed death inhibitors of the malarial parasite plastid, 48 hour incubation; note: nearly all actives have a fitted effect of over 65% in size
# Conditions: P. falciparum-infected erythrocytes, luciferase growth; series mostly up to 28.7 µM
# In short: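 Erythrocytes infected with luciferase-expressing P. falciparum (2% hematocrit, 0.1% parasitemia) incubated with compounds 48 hours at 37 C, 5% CO2, in RPMI/Albumax. Growth inhibition scored as reduced luminescence after detection reagent.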
# Potency is the fitted concentration of half-maximal effect.
row,Compound,Potency
1,O=C(/C=C/c1ccncc1)c1ccc2c(c1)OCCO2,12.6 µM (active)
2,Cn1c(=O)n(C)c2cc(NC(=O)CCl)ccc21,2.24 µM (active)
3,COc1ccccc1N(Cc1ccccc1)S(=O)(=O)c1cccc(C(=O)Nc2cc(C)ccn2)c1,11.2 µM (active)
4,Nc1ccc2nc(-c3ccc(-c4nc5ccc(N)cc5[nH]4)cc3)[nH]c2c1,7.08 µM (active)
5,COc1ccc(NC(=O)c2cc([N+](=O)[O-])ccc2N2CCN(C)CC2)cc1,inactive
6,CCOC(=O)N1CCN(C(=O)c2ccc3c(c2)N(Cc2cc(C)ccc2C)C(=O)c2ccccc2S3=O)CC1 (centres undefined),4.47 µM (active)
7,Cn1cc([N+](=O)[O-])c(C(=O)Nc2cnn(Cc3ccc(F)cc3)c2)n1,inactive
8,CCc1ccc(NC2=CC(=O)C(=O)c3ccccc32)cc1,0.501 µM (active)
9,Cc1c(C#N)c(NC(=O)CCl)n(Cc2ccccc2)c1C,7.08 µM (active)
10,Cc1c(CC(=O)N2C[C@H]3C[C@@H](C2)c2cccc(=O)n2C3)c(=O)oc2cc3occ(C(C)(C)C)c3cc12,12.6 µM (active)
11,CCCNC(=O)c1nnsc1S(=O)(=O)c1ccc(Cl)cc1,inactive
12,O[C@@H]1[C@@H](O)C=C2CCN3Cc4cc5c(cc4[C@H]1C23)OCO5 (some centres undefined),1.58 µM (active)
13,COc1ccc(NC(=O)N2CCCc3cc(C)ccc32)c(OC)c1,14.1 µM (active)
14,CCOC(=O)c1ccc2c(c1)n(CC)c(/C=C/N(C)c1ccccc1)[n+]2CC,0.447 µM (active)
15,CSCCn1c(C(C)(C)C)cc(C(=O)O)c1C,inactive
16,O=[N+]([O-])/C=C\c1ccc(N2CCCC2)c(F)c1,inactive
17,CCC(C(=O)O)C1OC(C(C)C(O)C(C)C(=O)C(CC)C2OC3(C=CC(O)C4(CCC(C)(C5CCC(O)(CC)C(C)O5)O4)O3)C(C)CC2C)C(C)CC1C (centres undefined),0.251 µM (active)
18,CCN(CCN1CCCC1)C(=O)c1cc(COc2ccccc2SC)on1,15.8 µM (active)
19,CC(NC(=O)Nc1ccc(Cl)cc1)c1ccc2c(c1)OCO2 (centres undefined),inactive
20,O=C(c1cccc(S(=O)(=O)N2CCc3ccccc32)c1)N1CCN(c2ccccc2)CC1,14.1 µM (active)
21,Cc1cc([N+](=O)[O-])ccc1NC(=O)CSc1nncn1-c1cccnc1,inactive

row,Compound,Potency
1,Cc1ccc(NC(=O)c2ccc(Nc3c([N+](=O)[O-])cc([N+](=O)[O-])cc3[N+](=O)[O-])cc2)cc1,3.16 µM (active)
2,CS(=O)(=O)c1ccc(-c2nnc(NC(=O)c3ccc(S(=O)(=O)N4CCCC4)cc3)o2)cc1,14.1 µM (active)
3,Nc1nc(C2CC2)c(Sc2sc(N)nc2C2CC2)s1,inactive
4,COc1ccccc1CNC(=O)c1ccc(-c2ccccc2Cl)o1,12.6 µM (active)
5,COc1ccc(CCNS(=O)(=O)c2ccc(Br)s2)cc1,inactive
6,CCN(CC)c1ccc(/C=N/Nc2nc3ccccc3[nH]2)cc1,2.82 µM (active)
7,Cc1ccc[n+](CC(=O)Nc2ccc(C)c(C)c2)c1,14.1 µM (active)
8,CCCN1C2=C(C(=O)CCC2)C(c2ccc(O)c(Br)c2)C2=C1CCCC2=O,12.6 µM (active)
9,COc1ccc(CCN2CCCn3c2nc2c3c(=O)n(Cc3ccccc3F)c(=O)n2C)cc1OC,5.01 µM (active)
10,Cc1nc([N+](=O)[O-])c(Br)n1CC(=O)c1ccc(Cl)cc1,10 µM (active)
11,Cc1ccc(C)c(-c2cc(C(=O)NNC(=S)NCC(C)C)c3ccccc3n2)c1,14.1 µM (active)
12,Cc1c(CN2CCC(CO)(CCOc3ccccc3)CC2)[nH]c2ccc(Cl)cc12,7.08 µM (active)
13,OC(c1cc(-c2ccc(Cl)cc2)nc2ccccc12)C1CCCCN1 (centres undefined),0.282 µM (active)
14,Cc1c(C(=O)N2CCC(n3nccc3NC(=O)C3CC3)CC2)[nH]c2ccc(Cl)cc12,11.2 µM (active)
15,O=C1CN(C(=O)c2ccc(Cl)c(S(=O)(=O)N3CCc4ccccc43)c2)c2ccccc2N1,12.6 µM (active)
16,Cc1ccc(-c2nnc(SCC(=O)N/N=C/c3cccs3)n2-c2ccc(C)cc2)cc1,11.2 µM (active)
17,O=C(NCc1ccc2c(c1)OCO2)c1nc(S(=O)(=O)Cc2ccccc2)ncc1Cl,inactive
18,COc1ccc2[nH]cc(C(=O)CCl)c2c1,12.6 µM (active)
19,COCCn1c(C)cc(C(=O)CSc2cc(C)c3ccc(OC)cc3n2)c1C,12.6 µM (active)
20,C(=N\N(c1ccccc1)c1ccccc1)/c1ccccn1,inactive
21,CCCn1c(CN2CCN(C(=O)OCC)CC2)nc2cc(NC(=O)C(C)C)ccc21,11.2 µM (active)

row,Compound,Potency
1,CCCC(=O)N1CCN(c2ccc(NC(=O)c3ccc([N+](=O)[O-])o3)cc2)CC1,7.08 µM (active)
2,CCS(=O)(=O)N1Cc2ccccc2CC1C(=O)Nc1cccc(OC)c1 (centres undefined),inactive
3,Cc1ccc(-c2nn(-c3ccccc3)cc2CC(=S)N2CCOCC2)cc1,14.1 µM (active)
4,COc1ccc2[nH]c3c(NCCC4=CCCCC4)ncnc3c2c1,5.62 µM (active)
5,COc1ccc(C(=O)/C(=C\c2ccco2)N2C=CC=CC2=C(C#N)C#N)cc1,15.8 µM (active)
6,C/C(=N\NC(=S)NCC(C)(C)C)c1cc(F)cc(F)c1O,11.2 µM (active)
7,COc1ccc(C)cc1NC(=O)C1CCN(S(=O)(=O)c2ccc3c(c2)NC(=O)CO3)CC1,12.6 µM (active)
8,COc1ccc2nc3cc(Cl)ccc3c(Nc3cc(C(C)C)c(O)cc3C)c2c1,0.0224 µM (active)
9,C#CCn1c(S(=O)(=O)Cc2ccc(C)cc2)nc(-c2ccccc2)c1-c1ccccc1,12.6 µM (active)
10,CCCCCCCn1c(=O)c(C(=O)OC)c(N)c2ccccc21,12.6 µM (active)
11,COc1ccc(C)cc1N(CC(=O)Nc1ccc(S(=O)(=O)N2CCCC2)cc1)S(C)(=O)=O,15.8 µM (active)
12,Cn1nccc1C(=O)N1CCc2c([nH]c3ccccc23)C1c1ccc(F)cc1 (centres undefined),7.94 µM (active)
13,Cc1nn(-c2ccccc2)c(N2CCCC2)c1/C=N/NC(=S)Nc1ccccc1F,12.6 µM (active)
14,O=C1C(=O)c2ccccc2C(O)=C1c1cccc([N+](=O)[O-])c1,12.6 µM (active)
15,O=C(CSc1nc2cc([N+](=O)[O-])ccc2n1-c1ccccc1)NCc1ccc2c(c1)OCO2,11.2 µM (active)
16,Cc1cc(F)ccc1S(=O)(=O)Nc1ccccc1C(=O)Nc1ccccc1-c1nc2ccccc2[nH]1,5.62 µM (active)
17,Cc1ccc(NC(=O)/C(=C\c2ccc([N+](=O)[O-])cc2)NC(=O)c2ccccc2)cc1,10 µM (active)
18,ClC(/C=N/n1cnnc1)=C/c1ccccc1,14.1 µM (active)
19,S=c1[nH]nc(-c2ccccn2)n1/N=C/c1ccc(-c2ccccc2Br)o1,inactive
20,O=C(c1cccs1)N1CCC(c2nc3c(nnn3Cc3c(Cl)cccc3Cl)c(=O)[nH]2)CC1,7.94 µM (active)
21,Cc1ccc(C)c(C(=O)CN2C3=NCCCN3c3ccccc32)c1,12.6 µM (active)

row,Compound,Potency
1,CC(C)(C)c1nc(SCC(=O)Nc2nc3c(s2)CCCC3)c2ccccc2n1,4.47 µM (active)
2,Cc1ccccc1C1c2[nH]c3ccccc3c2CCN1Cc1cccn1-c1ncccn1 (centres undefined),12.6 µM (active)
3,COC(=O)c1ccc(NC(=O)c2cccc(NC(=O)c3ccccc3)c2)cc1,8.91 µM (active)
4,CC(=O)Nc1cccc(Oc2ncnc3scc(-c4ccc(C(C)C)cc4)c23)c1,11.2 µM (active)
5,CC(C)CCSc1nc(N)c(C#N)cc1C#N,6.31 µM (active)
6,COC(=O)[C@@]1(Cc2ccc(F)cc2)[C@@H]2[C@@H](CC(=O)[C@H]2CC(=O)C(=O)N(C)C)CN1C(=O)c1ccccc1,11.2 µM (active)
7,CN(Cc1ccccc1Cl)C(=O)C1CCC(=O)N(CCc2cccc(F)c2)C1 (centres undefined),11.2 µM (active)
8,CCC1S/C(=N/N=C/c2ccco2)N(Cc2ccccc2)C1=O (centres undefined),14.1 µM (active)
9,Cc1ccccc1-c1nnc(NC(=O)c2ccc(N3C(=O)CCC3=O)cc2)s1,14.1 µM (active)
10,COc1ccc(/C=C2\CC/C(=C\c3ccc(OC)c(OC)c3)C2=O)cc1OC,15.8 µM (active)
11,CCOc1ccccc1CN1CCN(Cc2ccc3cccc(OC)c3n2)CC1CCO (centres undefined),14.1 µM (active)
12,COc1ccc(C(=O)NCCc2c[nH]c3ccccc23)cc1[N+](=O)[O-],inactive
13,O=[N+]([O-])c1cccc(-c2c[n+]3c(n2-c2ccccc2)SCC3)c1,2.51 µM (active)
14,CCc1ccc(/C=C/c2c[nH]c3ccccc23)[n+](CC)c1,0.126 µM (active)
15,CC1=CC(=O)O[C@@H]1[C@@]1(C)C[C@H]2OC(=O)C[C@H]3[C@@H](C)C(=O)C(O)=C1[C@@]23CO,inactive
16,NC(=O)COc1ccc(NC(=O)CC23CC4CC(CC(C4)C2)C3)cc1,11.2 µM (active)
17,COc1cc([N+](=O)[O-])c(OC)cc1SCc1n[nH]c(=S)n1-c1ccc(F)cc1,14.1 µM (active)
18,COc1cccc(NC(=O)c2nc(S(C)(=O)=O)ncc2Cl)c1,inactive
19,Cc1cc(Br)ccc1NC(=O)CNC(=O)Cn1ncc(Cl)c(Cl)c1=O,12.6 µM (active)
20,Cc1c(C(c2ccc(Br)cc2)c2c(C)n(C)n(-c3ccccc3)c2=O)c(=O)n(-c2ccccc2)n1C,12.6 µM (active)
21,O=C(Nc1ccc(C2=NCCN2)cc1)c1ccc(C(=O)Nc2ccc(C3=NCCN3)cc2)c(Cl)c1,0.891 µM (active)

# From PubChem BioAssay AID504850 (National Center for Advancing Translational Sciences (NCATS), 2011)
